# EBV LMP1 NFkB: Epstein-Barr LMP1 NF-kappaB reporter inhibition. inhibition, % at 12.5 µM. LMP1-induced NF-kappaB luciferase reporter cells, luminescence. AID 504558. hit rate 0.69% among 350,000; in the data active = inhibition above about 41%;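 note: 0% = neutral control wells and 100% = reference inhibitor control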
# MITF TRPM1 inh: inhibitors of MITF-driven TRPM1 promoter in melanoma cells. inhibition, % at 12.5 µM. SK-MEL-5 TRPM1 promoter luciferase, 24 h. hit rate 0.83% among 330,000;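 active = mean inhibition across replicates of 60% or more, whatever share of single replicates reaches that level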
# EWS-Fli block: inhibitors of EWS/Fli oncoprotein transcriptional activity; A673 NR0B1-luciferase reporter, viability-normalised; inhibition, % at 12.6 µM; hit rate 0.67% among 350,000;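 active = mean inhibition of at least 50% after viability correction, with every replicate also passing that limit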;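 note: firefly luciferase signal divided by Alamar Blue viability fluorescence both relative to DMSO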
# LGR2 inh: inhibitors of bursicon-induced Drosophila LGR2 receptor cAMP signaling; inhibition, % at 9.99 µM; hit rate 0.35% among 380,000; HEK293 LGR2, CRE-luciferase, bursicon-stimulated, 4 h; AID 720647;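 active = drop in luminescence signal, shown as inhibition above about 50% in the replicate tests, limit read from the data, passing the limit was not always enough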;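 note: agonist challenge used bursicon conditioned medium at about half maximal strength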
# PGC1a acetyl inh: lowers PGC1a acetylation signal in U2OS cells. AID 651687. AlphaScreen anti-acetyl-lysine; with virally co-expressed GCN5 acetyltransferase. inhibition, % at 15.6 µM. hit rate 0.17% among 350,000;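 active = every replicate shows inhibition of at least 40%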;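 note: 0% = neutral control wells and 100% = positive control wells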
# PAX8 inh HTS: inhibitors of PAX8 transcriptional activity in RMG-I cells; RMG-I TPO-luciferase reporter, SteadyGlo, 24 h; inhibition, % at 12.6 µM; hit rate 1.2% among 360,000; AID 652154;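 active = mean replicate inhibition at least 60% with every replicate also reaching 60%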;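 note: luciferase light reporting Pax8 driven TPO promoter activity; plate controls were median of neutral control wells for no effect and mitoxantrone controls for full effect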
# * marks the source's active call; other numbers are inactive results; ? = inconclusive; nt = not tested or not shown. Shown are actives, neighbours in structure and some others; about 2.2% of the full set was active somewhere.
SMILES,EBV LMP1 NFkB,MITF TRPM1 inh,EWS-Fli block,LGR2 inh,PGC1a acetyl inh,PAX8 inh HTS
O=C(c1[nH]c(C(F)(F)F)nc1-c1ccccc1)N1CCN(c2cccc(C(F)(F)F)n2)CC1,nt,nt,55*,-4,-8,23
O=C(CNc1cccc([N+](=O)[O-])c1)N/N=C/c1ccc([N+](=O)[O-])o1,-11,78*,26,nt,-92,49
CCCCn1c(SCC(=O)Nc2ccc3c(c2)OCCO3)nnc1C(CC)N(C)C (configuration not stated),4,9,4,0,nt,-5
CCCCNC(=O)CCn1ccc2cc(S(=O)(=O)N3CCCC3)ccc21,1,-10,nt,-5,0,-4
C[C@H](CO)N1C[C@H](C)[C@@H](CN(C)C)Oc2cc(C#CC3CCCC3)ccc2S1(=O)=O,nt,nt,1,17,nt,-13
CCC(=O)N[C@@H]1CC[C@@H](CCNS(=O)(=O)c2ccc(Cl)cc2)O[C@H]1CO,nt,nt,-51,5,0,-10
COc1ccc(CCNC(=O)[C@H](C)N2C(=O)N3CCc4c([nH]c5ccccc45)[C@@]3(C)C2=O)cc1OC,0,15,6,6,0,nt
OCC1CCCN(C(=S)Nc2ccc(OC(F)F)cc2)C1 (configuration not stated),-9,-8,-44,nt,nt,136*
Cn1ncc2c(O/N=C(\N)c3ccc(C(C)(C)C)cc3)ncnc21,-59,80*,nt,nt,96*,nt
Cc1ccc(SC(C)c2nc(-c3ccccc3)no2)cc1 (configuration not stated),59*,-21,nt,nt,-6,nt
CN(C)c1ccc(C(C[N+](=O)[O-])c2c(N)n(C)c(=O)n(C)c2=O)c(F)c1C#N (configuration not stated),7,39,21,7,-25,19
CCCCCCC(=O)N(O)C1CC(=O)N(c2ccc(C)cc2)C1=O (configuration not stated),51*,15,nt,nt,-3,9
O=[N+]([O-])c1nn(-c2ccc3c(c2)OCCO3)n(O)c1=NCCCO,-20,7,nt,nt,nt,-31
CNC[C@H]1Oc2c(NC(=O)Nc3cccc4ccccc34)cccc2C(=O)N([C@@H](C)CO)C[C@H]1C,nt,nt,8,0,-8,6
CN1C(=O)c2cc(NC(=O)Cc3cccs3)ccc2OC[C@@H]2O[C@@H](CC(=O)NCc3ccc(-c4ccccc4)cc3)CC[C@H]21,nt,nt,71*,nt,4,66*
Oc1ccc(Cl)c2cccnc12,6,35,21,1,14,15
COc1ccc(C(C)NCCC(c2ccc(OC(C)C)cc2)c2ccccc2OC)cc1 (configuration not stated),-11,92*,?,99*,nt,51
C[C@@H]1CCCCO[C@@H](CN(C)C(=O)Nc2ccc(F)cc2)[C@@H](C)CN([C@@H](C)CO)C(=O)c2cc(NC(=O)Cc3ccccc3)ccc2O1,nt,nt,2,13,1,nt
COc1ccc(C(=O)N/N=C(\c2ccccc2)c2ccccn2)cc1,22,55,-1,nt,18,57
COc1ccccc1S(=O)(=O)Nc1ccc2c(c1)OC[C@H](C)NC[C@@H](C)[C@@H](OC)CN(C)C2=O,nt,nt,6,15,2,nt
O=c1cc(O)c2sc(Nc3ccc(Cl)c(F)c3)nc2[nH]1,-38,7,29,-4,15,70*
C[C@@H]1CCCCO[C@@H](CN(C)S(=O)(=O)c2ccccc2)[C@H](C)CN([C@@H](C)CO)C(=O)c2cc(NC(=O)Nc3ccc(C(F)(F)F)cc3)ccc2O1,nt,nt,1,-7,9,75*
CN(C)c1ccc(/C=C/c2c([N+](=O)[O-])c(=O)n(C)c(=O)n2C)cc1,6,7,-11,13,20,19
CC1=C(C(=O)OCc2ccc3c(c2)OCO3)C(c2ccc(Cl)cc2)NC(=O)N1 (configuration not stated),81*,55,36,39,?,nt
COc1ccc2c3c([nH]c2c1)[C@H](CO)N(C(=O)c1cccc(F)c1)CC31CCN(C(=O)CC2CC2)CC1,nt,nt,7,30,-2,nt
SMILES,EBV LMP1 NFkB,MITF TRPM1 inh,EWS-Fli block,LGR2 inh,PGC1a acetyl inh,PAX8 inh HTS
C[C@@H]1CN([C@H](C)CO)S(=O)(=O)c2ccc(C#CC3(O)CCCC3)cc2O[C@H]1CN(C)C(=O)c1ccccc1,nt,nt,6,1,-12,nt
CC1CCCCN1C(=O)CN(C)S(=O)(=O)c1cccc2nsnc12 (configuration not stated),-2,3,-4,6,42*,-5
CN(C)CCCN(C(=O)c1ccc(S(=O)(=O)N(C)C)cc1)c1nc2cc3c(cc2s1)OCO3,-4,13,-6,0,nt,4
C[C@@H]1CN([C@H](C)CO)C(=O)c2cc(NC(=O)CCCCCC(=O)Nc3ccccc3N)ccc2O[C@@H]1CN(C)Cc1ccc(C(F)(F)F)cc1,nt,nt,nt,-7,6,95*
CC(=O)Nc1ccc(-c2ccnc3c2CC(C(=O)NCCc2ccccc2)O3)cc1 (configuration not stated),nt,nt,4,3,13,nt
O=C(CCN1C(=O)/C(=C/c2cccs2)SC1=S)Nc1cccc(O)c1,-1,-11,3,-8,1,9
CC(C)(C)c1ccc(/C=N/NC(=O)c2ccccn2)cc1,13,-13,47,86*,3,-5
COc1cccc(-c2ccc3c(c2)[C@H]2[C@H](CCN2C(=O)c2ccccc2F)[C@H](CO)N3C)c1,nt,nt,0,?,-10,85*

# Bioassay records deposited in PubChem BioAssay by Broad Institute.
